From publication PMC5540273 (PLoS ONE, 2017)
Read-outs that look alike come from different tables or passages of the source.

Columns and labels:
[1] = system: T1, PKAC-alpha; conditions: concentration: 1 μM, replicates: in singlicate; n = 1
T1 construct: gene PRKACA

[2] = system: T2, PKAC-beta; conditions: concentration: 1 μM, replicates: in singlicate; n = 1
T2 construct: gene PRKACB

[3] = system: PKMYT1; conditions: concentration: 1 μM, replicates: in singlicate; n = 1
[4] = system: PKN1; conditions: concentration: 1 μM, replicates: in singlicate; n = 1
[5] = system: PKN2; conditions: concentration: 1 μM, replicates: in singlicate; n = 1
[6] = system: PLK1; conditions: n = 1
[7] = system: PLK2; conditions: concentration: 1 μM, replicates: in singlicate; n = 1
[8] = system: PLK3; conditions: concentration: 1 μM, replicates: in singlicate; n = 1
[9] = system: PLK4; conditions: concentration: 1 μM, replicates: in singlicate; n = 1
[10] = system: PRKCD; conditions: concentration: 1 μM, replicates: in singlicate; n = 1
[11] = system: PRKCE; conditions: concentration: 1 μM, replicates: in singlicate; n = 1
[12] = system: PRKCH; conditions: concentration: 1 μM, replicates: in singlicate; n = 1
[13] = system: PRKCI; conditions: concentration: 1 μM, replicates: in singlicate; n = 1
[14] = system: PRKCQ; conditions: concentration: 1 μM, replicates: in singlicate; n = 1
[15] = system: PRKD1; conditions: concentration: 1 μM, replicates: in singlicate; n = 1
[16] = system: PRKD2; conditions: concentration: 1 μM, replicates: in singlicate; n = 1
[17] = system: PRKD3; conditions: concentration: 1 μM, replicates: in singlicate; n = 1
[18] = system: PRKG1; conditions: concentration: 1 μM, replicates: in singlicate; n = 1
[19] = system: PRKG2; conditions: concentration: 1 μM, replicates: in singlicate; n = 1
[20] = system: T3, PRKR; conditions: concentration: 1 μM, replicates: in singlicate; n = 1
T3 construct: gene EIF2AK2

[21] = concentration: 1 μM, replicates: in singlicate
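Note: KINOMEscan kinase panel screen.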

COc1cc2ncn(-c3cc(OCc4ccncc4)c(C(N)=O)s3)c2cc1OC [GSK336313]
%Inh [1]: 0% | %Inh [2]: 0% | %Inh [3]: 0% | %Inh [4]: 31% | %Inh [5]: 0% | %Inh ([6]; 1 µM): 81% | %Inh [7]: 96.6% | %Inh [8]: 55% | %Inh [9]: 7% | %Inh [10]: 0% | %Inh [11]: 1% | %Inh [12]: 0% | %Inh [13]: 0% | %Inh [14]: 0% | %Inh [15]: 47% | %Inh [16]: 3% | %Inh [17]: 15% | %Inh [18]: 0% | %Inh [19]: 0% | %Inh [20]: 0%

CCn1c(-c2nonc2N)nc2ccccc21 [SB-693162/GW549034]
%Inh [1]: 0% | %Inh [2]: 0% | %Inh [3]: 0% | %Inh [4]: 0% | %Inh [5]: 0% | %Inh [6, 21]: 62% | %Inh [7]: 21% | %Inh [8]: 34% | %Inh [9]: 30% | %Inh [10]: 0% | %Inh [11]: 44% | %Inh [12]: 17% | %Inh [13]: 31% | %Inh [14]: 16% | %Inh [15]: 0% | %Inh [16]: 3% | %Inh [17]: 0% | %Inh [18]: 0% | %Inh [19]: 67% | %Inh [20]: 0%

COc1ccc(CNC(=O)NC2CCN(c3ccnc(Nc4ccc(F)cc4)n3)C2)cc1 (stereo not shown) [GSK1379706]
%Inh [1]: 0% | %Inh [2]: 0% | %Inh [3]: 10% | %Inh [4]: 14% | %Inh [5]: 0% | %Inh [6, 21]: 10% | %Inh [7]: 0% | %Inh [8]: 0% | %Inh [9]: 19% | %Inh [10]: 0% | %Inh [11]: 27% | %Inh [12]: 12% | %Inh [13]: 0% | %Inh [14]: 15% | %Inh [15]: 0% | %Inh [16]: 14% | %Inh [17]: 15% | %Inh [18]: 0% | %Inh [19]: 20% | %Inh [20]: 15%

COc1cc(Nc2ccnc3ccc(C(F)(F)F)cc23)cc(OC)c1OC [GW577382]
%Inh [1]: 14% | %Inh [2]: 4% | %Inh [3]: 6% | %Inh [4]: 0% | %Inh [5]: 0% | %Inh [6, 21]: 12% | %Inh [7]: 0% | %Inh [8]: 0% | %Inh [9]: 50% | %Inh [10]: 15% | %Inh [11]: 19% | %Inh [12]: 13% | %Inh [13]: 48% | %Inh [14]: 4% | %Inh [15]: 6% | %Inh [16]: 6% | %Inh [17]: 0% | %Inh [18]: 3% | %Inh [19]: 6% | %Inh [20]: 0%

Cl.c1ccc(Cn2cnc3cc(Nc4ncnc5ccccc45)ccc32)cc1 [GW272142]
%Inh [1]: 0% | %Inh [2]: 0% | %Inh [3]: 0% | %Inh [4]: 0% | %Inh [5]: 0% | %Inh [6, 21]: 0% | %Inh [7]: 0% | %Inh [8]: 0% | %Inh [9]: 0% | %Inh [10]: 0% | %Inh [11]: 4% | %Inh [12]: 0% | %Inh [13]: 0% | %Inh [14]: 0% | %Inh [15]: 0% | %Inh [16]: 1% | %Inh [17]: 0% | %Inh [18]: 0% | %Inh [19]: 0% | %Inh [20]: 0%

COc1ccc(-c2cc3c(C)nc(N)nc3n([C@H]3CC[C@H](OCCO)CC3)c2=O)cn1
%Inh [1]: 3% | %Inh [2]: 0% | %Inh [3]: 0% | %Inh [4]: 5% | %Inh [5]: 0% | %Inh [6, 21]: 0% | %Inh [7]: 0% | %Inh [8]: 0% | %Inh [9]: 1% | %Inh [10]: 2% | %Inh [11]: 14% | %Inh [12]: 0% | %Inh [13]: 18% | %Inh [14]: 0% | %Inh [15]: 2% | %Inh [16]: 0% | %Inh [17]: 9% | %Inh [18]: 0% | %Inh [19]: 0% | %Inh [20]: 0%

CCC(=O)c1c(-c2ccccc2)c2cc(Cl)ccc2c(=O)n1Cc1cc(S(C)(=O)=O)n(CCC(C)(C)O)n1
%Inh [1]: 0% | %Inh [2]: 0% | %Inh [3]: 0% | %Inh [4]: 0% | %Inh [5]: 0% | %Inh [6, 21]: 0% | %Inh [7]: 0% | %Inh [8]: 8% | %Inh [9]: 24% | %Inh [10]: 0% | %Inh [11]: 0% | %Inh [12]: 3% | %Inh [13]: 23% | %Inh [14]: 37% | %Inh [15]: 1% | %Inh [16]: 4% | %Inh [17]: 0% | %Inh [18]: 0% | %Inh [19]: 21% | %Inh [20]: 0%

Cc1c(Cn2c(C)nn3c(=O)cc(N4CCO[C@H](C)C4)nc23)cccc1C(F)(F)F [GSK2373690]
%Inh [1]: 0% | %Inh [2]: 11% | %Inh [3]: 11% | %Inh [4]: 0% | %Inh [5]: 0% | %Inh [6, 21]: 0% | %Inh [7]: 0% | %Inh [8]: 0% | %Inh [9]: 0% | %Inh [10]: 0% | %Inh [11]: 0% | %Inh [12]: 35% | %Inh [13]: 26% | %Inh [14]: 17% | %Inh [15]: 0% | %Inh [16]: 0% | %Inh [17]: 0% | %Inh [18]: 15% | %Inh [19]: 0% | %Inh [20]: 0%

COC(=O)c1c(-c2ccccc2)c2cc(C)ccc2c(=O)n1Cc1ccccc1
%Inh [1]: 0% | %Inh [2]: 0% | %Inh [3]: 13% | %Inh [4]: 0% | %Inh [5]: 0% | %Inh [6, 21]: 0% | %Inh [7]: 0% | %Inh [8]: 0% | %Inh [9]: 0% | %Inh [10]: 3% | %Inh [11]: 0% | %Inh [12]: 0% | %Inh [13]: 0% | %Inh [14]: 36% | %Inh [15]: 0% | %Inh [16]: 8% | %Inh [17]: 0% | %Inh [18]: 0% | %Inh [19]: 0% | %Inh [20]: 0%

Fc1cccc(CSc2nnc(-c3ccc4c(c3)CCO4)o2)c1
%Inh [1]: 29% | %Inh [2]: 0% | %Inh [3]: 24% | %Inh [4]: 0% | %Inh [5]: 0% | %Inh [6, 21]: 0% | %Inh [7]: 6% | %Inh [8]: 11% | %Inh [9]: 21% | %Inh [10]: 7% | %Inh [11]: 0% | %Inh [12]: 0% | %Inh [13]: 3% | %Inh [14]: 15% | %Inh [15]: 0% | %Inh [16]: 12% | %Inh [17]: 0% | %Inh [18]: 0% | %Inh [19]: 26% | %Inh [20]: 0%

COc1cc(Nc2nccc(N3CCC(NC(=O)C(C)c4ccc(Cl)cc4)C3)n2)cc(OC)c1OC (stereo not shown) [GSK1379757]
%Inh [1]: 0% | %Inh [2]: 0% | %Inh [3]: 0% | %Inh [4]: 19% | %Inh [5]: 0% | %Inh [6, 21]: 0% | %Inh [7]: 0% | %Inh [8]: 0% | %Inh [9]: 0% | %Inh [10]: 0% | %Inh [11]: 0% | %Inh [12]: 14% | %Inh [13]: 0% | %Inh [14]: 0% | %Inh [15]: 0% | %Inh [16]: 0% | %Inh [17]: 0% | %Inh [18]: 1% | %Inh [19]: 4% | %Inh [20]: 0%
